Assay results published in PubChem BioAssay AID1159580 (chemical genetic matrix, 2015).
“And” between values parts separate entries of the source, which are not always exact repeats. Equal entries are not always repeated. The campaign covered roughly 5,500 compounds. About 2,000 (36%) were called active. Another 18% or so got no clear call; they are omitted. Cut-off read from the data, not from the text of the source: active = normalized growth mostly below about 0.91 (no sharp cut-off); inconclusive = no clear call, values can overlap the other calls; inactive = mostly above about 0.92. The list shows a part of the results.

Assay: chemical genetic growth profiling, strain panel (AID 1159580);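 note: tested at 20 µM; growth read once vehicle control cultures reached saturation at 30 °C; 1 = growth at the plate median or of vehicle wells; lower values mean less growth of the strain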
Conditions: S. cerevisiae deletion strains, growth OD

Measured: normalized growth

CC(C)NCC(O)c1ccc(O)c(O)c1 (stereo not given)
inactive: locus YAL013W, strain DEP1, active compounds read low 1.01 | locus YAL021C, strain ccr4, active compounds read low 0.994 | locus YAL026C, strain drs2, active compounds read low 0.994 | locus YAL030W, strain snc1, active compounds read low 0.996 | locus YAL040C, strain CLN3, active compounds read low 1 and 1.06 | locus YBL061C, strain skt5, active compounds read low 0.99 | locus YBR009C, strain hhf1, active compounds read low 0.995 | locus YBR021W, strain FUR4, active compounds read low 1.01 | locus YBR023C, strain chs3, active compounds read low 0.982 | locus YBR171W, strain sec66, active compounds read low 0.979 | locus YBR229C, strain ROT2, active compounds read low 1.02 | locus YBR231C, strain swc5, active compounds read low 0.997 | locus YBR279W, strain paf1, active compounds read low 0.973 | locus YCL011C, strain gbp2, active compounds read low 0.978 | locus YCL016C, strain dcc1, active compounds read low 0.951 | locus YCL029C, strain bik1, active compounds read low 1 | locus YCL061C, strain MRC1 (second series), active compounds read low 0.995 and 0.99 | locus YCL061C, strain MRC1, active compounds read low 0.985 | locus YCL069W, strain vba3, active compounds read low 1 | locus YCR088W, strain abp1, active compounds read low 0.99 | locus YDL005C, strain med2, active compounds read low 0.997 | locus YDL035C, strain GPR1, active compounds read low 1.02 | locus YDL040C, strain nat1, active compounds read low 1.01 | locus YDL074C, strain BRE1, active compounds read low 1.03 | locus YDL101C, strain DUN1, active compounds read low 1.01 | locus YDL185W, strain tfp1, active compounds read low 0.984 | locus YDL192W, strain arf1, active compounds read low 1 | locus YDR001C, strain nth1, active compounds read low 0.992 | locus YDR069C, strain doa4, active compounds read low 1.02 | locus YDR101C, strain arx1, active compounds read low 1.02 | locus YDR137W, strain rgp1, active compounds read low 1 | locus YDR150W, strain NUM1, active compounds read low 1.02 and 0.999 | locus YDR159W, strain sac3, active compounds read low 1.01 | locus YDR162C, strain NBP2, active compounds read low 1 | locus YDR195W, strain ref2 0.992 | locus YDR297W, strain sur2, active compounds read low 0.99 | locus YDR318W, strain mcm21, active compounds read low 0.996 | locus YDR334W, strain swr1, active compounds read low 0.982 | locus YDR335W, strain msn5, active compounds read low 0.992 | locus YDR363W, strain ESC2, active compounds read low 1.02 and 0.978 | locus YDR388W, active compounds read low 0.994 | locus YDR392W, strain spt3, active compounds read low 0.912 | locus YDR502C, strain sam2, active compounds read low 0.999 | locus YEL003W, strain gim4, active compounds read low 1.01 | locus YEL037C, strain rad23, active compounds read low 0.993 | locus YEL061C, strain CIN8 (second series), active compounds read low 0.994 | locus YEL061C, strain CIN8, active compounds read low 1.01 | locus YER002W, strain NOP16, active compounds read low 0.997 and 0.956 | locus YER015W, strain faa2, active compounds read low 0.995 | locus YER016W, strain bim1, active compounds read low 1.01 | locus YER110C, active compounds read low 0.997 | locus YER111C, strain swi4, active compounds read low 0.985 | locus YER155C, strain BEM2 (second series), active compounds read low 0.989 | locus YER155C, strain BEM2, active compounds read low 1.01 | locus YER167W, strain BCK2, active compounds read low 0.992 | locus YFR010W, strain ubp6, active compounds read low 0.992 | locus YGL078C, strain dbp3, active compounds read low 0.995 | locus YGL086W, strain mad1, active compounds read low 0.994 | locus YGL167C, strain pmr1, active compounds read low 0.989 | locus YGL173C, strain kem1, active compounds read low 0.999 | locus YGL227W, strain vid30, active compounds read low 0.99 | locus YGL240W, strain doc1, active compounds read low 0.982 | locus YGL248W, strain PDE1, active compounds read low 1.01 | locus YGL253W, strain hxk2, active compounds read low 0.999 | locus YGR078C, strain PAC10, active compounds read low 1.02 and 0.98 | locus YGR135W, strain pre9, active compounds read low 0.993 | locus YGR229C, strain SMI1, active compounds read low 1.01 | locus YGR252W, strain gcn5, active compounds read low 0.936 | locus YHR013C, strain ard1, active compounds read low 0.976 | locus YHR027C, strain rpn1, active compounds read low 0.997 | locus YHR030C, strain SLT2, active compounds read low 1.01 and 0.977 | locus YHR079C, strain IRE1 (second series), active compounds read low 1 | locus YHR079C, strain IRE1, active compounds read low 0.993 | locus YHR094C, strain hxt1, active compounds read low 0.987 | locus YHR129C, strain ARP1, active compounds read low 1.01 | locus YHR142W, strain chs7, active compounds read low 0.965 | locus YHR200W, strain rpn10, active compounds read low 1 | locus YIL066C, strain RNR3, active compounds read low 1.01 | locus YIL073C, strain SPO22, active compounds read low 1.05 | locus YIL125W, strain kgd1, active compounds read low 0.99 | locus YIR030C, strain dcg1, active compounds read low 1.01 | locus YJL092W, strain hpr5, active compounds read low 0.985 | locus YJL095W, strain BCK1 (second series), active compounds read low 0.995 | locus YJL095W, strain BCK1, active compounds read low 1.03 and 0.991 | locus YJL115W, strain asf1, active compounds read low 0.995 | locus YJL129C, strain trk1, active compounds read low 0.979 | locus YJL134W, strain LCB3, active compounds read low 1.02 | locus YJL154C, strain vps35, active compounds read low 0.995 | locus YJL164C, strain tpk1, active compounds read low 0.998 | locus YJL166W, strain qcr8, active compounds read low 0.972 | locus YJL168C, strain set2, active compounds read low 0.984 | locus YJL187C, strain SWE1 (second series), active compounds read low 1.01 | locus YJL187C, strain SWE1, active compounds read low 1 | locus YJR043C, strain POL32, active compounds read low 1.01 | locus YJR066W, strain TOR1, active compounds read low 0.944
